# Screens (PubChem)
# RORgamma inh – ROR gamma (mouse) transcription inhibition | hit rate 5.4% among 310,000 | AID 2551 | Drosophila S2 Gal4-RORgamma UAS-luciferase reporter, 20 h | Potency, µM (series often up to 53.6 µM), for inactives: at the top dose activity change, negative = inhibition, actives largely listed as inhibitors; note: potency is the fitted concentration of half-maximal effect; % is set by controls: 0 for no effect and ±100 for the full control effect; nearly all actives have a fitted effect of over 60% in size
# Target sequence (P51450 whole entry, looked up, the tested form may be a part): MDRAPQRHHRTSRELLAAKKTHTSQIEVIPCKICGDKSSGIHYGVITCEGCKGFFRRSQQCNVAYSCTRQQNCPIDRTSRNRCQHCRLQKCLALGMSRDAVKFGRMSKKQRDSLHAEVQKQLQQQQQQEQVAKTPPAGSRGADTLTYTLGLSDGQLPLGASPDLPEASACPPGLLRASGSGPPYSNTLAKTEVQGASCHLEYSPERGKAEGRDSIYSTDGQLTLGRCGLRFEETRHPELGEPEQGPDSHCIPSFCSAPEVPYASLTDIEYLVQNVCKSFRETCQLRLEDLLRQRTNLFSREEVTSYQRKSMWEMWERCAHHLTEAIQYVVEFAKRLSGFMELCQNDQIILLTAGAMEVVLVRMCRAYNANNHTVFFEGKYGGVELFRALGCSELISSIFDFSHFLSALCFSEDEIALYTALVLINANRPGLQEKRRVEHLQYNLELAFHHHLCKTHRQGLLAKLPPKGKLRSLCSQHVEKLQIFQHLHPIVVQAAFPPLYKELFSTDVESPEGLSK
#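 Using a luciferase readout, inhibitors were identified by reduced reporter activity in Drosophila cells coexpressing a copper-inducible Gal4–ROR gamma fusion and UAS-driven Photinus luciferase, incubated 20 hr after 700 uM copper sulfate.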
# Gal4-VP16 FLuc – inhibits Gal4-VP16 luciferase reporter, ROR gamma counter-screen. Drosophila S2 Gal4-VP16 UAS-luciferase, luminescence, 20 h. Potency, µM (series often up to 53.6 µM), for the others: top-dose activity, negative = inhibition, most hits filed as inhibitors. hit rate 3.5% among 310,000. AID 2546;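 note: Gal4-VP16 expression switched on by copper sulfate through the metallothionein promoter; potency is the fitted concentration of half-maximal effect; % is set by controls: 0 for no effect and ±100 for the full control effect; nearly all actives have a fitted effect of over 50% in size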
# MCF10A rerep – inducers of DNA re-replication in MCF 10A breast cells; MCF 10A DNA re-replication, Hoechst nuclear intensity, 48 h; Potency, µM (titrated, usually from 46.1 µM), without a hit: top-dose activity, positive = re-replication, actives largely listed as activators; hit rate 2.9% among 350,000; AID 624296; note: potency is the fitted concentration of half-maximal effect; % of control where 0% means no effect; nearly all actives have a fitted effect of over 50% in size
# SW480 rereplic – induces DNA re-replication in SW480 colon adenocarcinoma cells; SW480 DNA re-replication, Hoechst DNA content imaging, 48 h; hit rate 1.8% among 340,000; Potency, µM (highest dose often 46.1 µM), inactives show at the top dose re-replication activation, most hits filed as activators; AID 624297; note: potency is the fitted concentration of half-maximal effect; % of control where 0% means no effect; nearly all actives have a fitted effect of over 55% in size
#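 SW480 cells exposed to compounds for 48 hr at 37 C, 5% CO2, then Hoechst-stained 40 min. Nuclear DNA content imaged by fluorescence scanning (405 nm excitation, 500-530 nm emission); re-replication scored as increased high-intensity nuclei.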
# IL-1B inflam inh – inflammasome signaling inhibition, IL-1 beta readout; THP-1 LPS/ATP IL-1B secretion, AlphaLISA, 16 h; hits give low values; AID 743279; activity change, % at 57.5 µM; hit rate 4.7% among 360,000; in the data active = activity change below about -50%; inconclusive = mostly about -30% to -49%; note: % is set by controls: 0 for no effect and ±100 for the full control effect
#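 Secreted IL-1B measured by AlphaLISA bead assay after 16 h compound exposure of THP-1 cells; compounds (final up to 57.5 uM) added 1 h before LPS (250 ng/mL) and ATP (1.25 mM) stimulation; lower signal means less secretion.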
# An asterisk follows results filed as active; ? = inconclusive; · = no result given; [ ] = remark or other dose. In the library only some 11% were active in any assay of this set; here they are far more common. Unless noted, calls come from the whole dose curve; as a rule, active = well fitted curve in the direction sought with a large enough effect; inconclusive = small, poorly fitted or top-dose-only effect, or another doubt; inactive = no such curve, though single readings can be large; an effect the other way counts as inactive or inconclusive.
SMILES,RORgamma inh,Gal4-VP16 FLuc,MCF10A rerep,SW480 rereplic,IL-1B inflam inh
OCC(O)C(O)[C@H](O[C@H]1OC(CO)C(O)C(O)C1O)[C@H](O)CO (some centres not stated),-8%,4%,·,·,·
COc1cccc(CN(C)C(=O)CNC(=O)c2ccc(-c3ccccc3)cc2)c1OC,?,2%,11%,-17%,-63*
Cc1ccc(C)c(N2C(=O)CC(Cc3ccc(Br)cc3)C2=O)c1 (configuration not stated),19%,-12%,14%,-3%,3
CCNC(=S)N/N=C1\CCCCc2ccccc21,1.1µM*,4µM*,28%,-2%,19
C[C@@H]1CN([C@H](C)CO)S(=O)(=O)c2ccc(Br)cc2O[C@H]1CN(C)C(=O)C1CCCCC1,·,·,·,·,11
CN(Cc1ccc(O)cc1)C1CCCCC1,7%,-4%,6%,0%,0
Cn1cc(CN2CCC(C(=O)NC(c3ccc(F)cc3)c3ccc4ccccc4n3)CC2)c2ccccc21 (configuration not stated),·,·,·,·,-81*
COc1ccccc1/C=C/C(=O)NC(=S)N1CCN(C)CC1,11µM*,16µM*,0%,-2%,14
C=CCn1c(C)cc(C2=NNC(=NC(C)(C)C)SC2)c1C,11µM*,10µM*,?,7%,-77*
CC(/C=N/NC(=O)c1cc(-c2ccc(C)s2)[nH]n1)=C\c1ccccc1,-30%,-25%,6.5µM*,?,17
Cc1ccccc1-c1cccc([C@@H]2C[C@H]3[C@H](CON3C)CN2C(=O)C(C)(C)C)c1,·,·,15%,-14%,-15
O=C1C=CC(=O)C(CNc2ccc(C(=O)OCc3ccccc3)cc2)=C1,·,·,?,?,-100*
O=C(Nc1ccc2nc([C@@H]3O[C@H](CO)[C@@H](O)[C@H](O)[C@H]3O)[nH]c2c1)NC(c1ccccc1)c1ccccc1,·,·,·,·,23
CCCCCCCCCCCCCCCCCC(=O)OC[C@@H](O)[C@H]1OC[C@H](O)[C@H]1O,-6%[10 µM],4%,-2%,-1%,·
O=C1c2cc(Cl)ccc2-c2c(O)cc(Cl)cc21,·,·,13µM*,?,-74*
CCOc1cc(C(=O)N/N=C(\C)Cc2ccc(OC)cc2)cc(OCC)c1OCC,-34%,2%,?,?,0
COC(=O)NC(c1ccc(Cl)cc1)C(C(C)=O)C(=O)OC (configuration not stated),-5%[10 µM],-4%[10 µM],·,·,·
COc1ccc(C)cc1NC(=O)n1ncc2c(C)cccc21,5%,-18%,-6%,4%,9
COc1ccccc1/C=C/C1(C(=O)NC2CCCC2)CC(=O)N1c1ccc(C)cc1 (configuration not stated),?,-2%,18µM*,?,-12
Cc1ccc(C2=NN(C(=O)CCl)C(c3cccs3)C2)o1 (configuration not stated),?,?,?,5.8µM*,-102*
CCC(=O)OC1C(N(C)C)CC(C)O[C@H]1O[C@H]1[C@H](C)[C@@H](O[C@H]2CC(OC)[C@@H](O)C(C)O2)[C@H](C)C(=O)O[C@@H](CC)[C@](C)(O)[C@@H](O)[C@H](C)C(=O)[C@@H](C)C[C@]1(C)O (some centres not stated),8%,-11%,4%,11%,·
C=C(C)C(=O)Nc1nnc(-c2ccccc2C)s1,10%,-16%,13%,-5%,-63*
O=C(NCCOc1ccccc1F)c1cc([N+](=O)[O-])ccc1N1CCOCC1,-2%,-11%,?,9.2µM*,14
N/C(=N\OC(=O)c1ccccc1Br)c1ccc([N+](=O)[O-])cc1,?,?,6%,7%,23
N=c1n(CCN2CCCCC2)c2ccccc2n1CC(O)c1ccc(Cl)c(Cl)c1 (configuration not stated),-74%,?,?,-2%,-68*
SMILES,RORgamma inh,Gal4-VP16 FLuc,MCF10A rerep,SW480 rereplic,IL-1B inflam inh
COc1ccc(N(CC(=O)N2CCN(c3ccccc3)CC2)S(=O)(=O)c2ccccc2)cc1,·,·,·,·,-6
COc1ccc(NC(=O)C(C)N2c3cccc4cccc(c34)S2(=O)=O)cc1OC (configuration not stated),?,?,8.2µM*,13µM*,-1
CCNC(=S)NNC(=O)CSc1nc2ccccc2n1C,0.22µM*,0.71µM*,1%,-3%[9.22 µM],3
O=C1CNC(c2ccccc2)C(c2ccccc2)N1 (configuration not stated),·,·,·,·,-9
Cc1ccc(-n2c(C)cc(C(=O)COc3cccnc3[N+](=O)[O-])c2C)cc1,?,?,21µM*,?,-3
O=C(Nc1ccc(CN2CCOCC2)cc1)c1ccc(Cl)cc1Cl,-13%,2%,7%,?,0
COC(=O)[C@@]1(Cc2ccc(F)cc2)[C@H]2c3cc(C(=O)N(C)C)n(CCCNc4ccc(C(F)(F)F)cc4Cl)c3C[C@H]2CN1C(=O)c1ccccc1,32%,-2%,·,·,·
Cc1[nH]n(C(N)=S)c(=O)c1C(c1ccccc1)C(C#N)C#N (configuration not stated),10µM*,10µM*,-13%,-6%,-10
COC(=O)c1sc2nc(CSc3nc4ccc(C)cc4[nH]3)[nH]c(=O)c2c1C,4%,-3%,25%,0%,27
Cc1ccc(-c2nc3ccccc3s2)cc1S(=O)(=O)N1CCCC1,44%,3%,?,4%,-6
CCOC(=O)c1cc2c(ccn2C)n1Cc1cc(C)ccc1C,1%,7%,8%,12%,-5
CNC(=O)/C(C#N)=C/c1c(N2CC(C)OC(C)C2)nc2ccccn2c1=O (configuration not stated),-11%,1%,7.3µM*,?,0
COc1cccc(OCC(O)CN2CCN(c3ccccn3)CC2)c1 (configuration not stated),-19%,6%,11%,-1%,-2
COc1ccc(/C=C/c2ccncc2)c2ccccc12,-29%,-5%,-1%,9%,12
O=C(O)c1ccc(NS(=O)(=O)Cc2ccc(Cl)c(Cl)c2)cc1,·,·,-3%,-5%,10
O=C(NC(=S)N1CCN(c2ccc([N+](=O)[O-])cc2Cl)CC1)c1ccco1,0.02µM*,0.032µM*,-2%,22%,11
CCOC(=O)c1cnc2ccc(OCC)cc2c1N1CCN(c2ccccc2)CC1,-9%,-9%,?,3%,-17
Cc1ccc(C(=O)Cn2c(=N)n(CCN3CCOCC3)c3ccccc32)cc1,·,·,-8%,-10%,-4
NNC(=O)CNC(c1ccccc1)c1cc(Br)ccc1NC(=O)c1ccc(Br)cc1 (configuration not stated),-1%,-3%,7%,9%,-63*
O=C(NC(=S)Nc1ccc(N2CCOCC2)c(Cl)c1)c1cncc(Br)c1,1µM*,0.56µM*,8%,?,14
CCN(CC)S(=O)(=O)c1cccc(NC(=O)c2cc(-c3cccs3)nn2-c2ccccc2)c1,39%,-6%,-48%,8.2µM*,7
O=C(c1cc(S(=O)(=O)N2CCN(c3ccccc3)CC2)ccc1Cl)N1CCCCCCC1,·,·,?,15%,-53*
Cc1cc(OCC(=O)Nc2cnn(CCCC(=O)O)c2)ccc1Cl,8%,-4%,2%,2%,16
Cn1nnnc1Sc1ncnc2scc(Br)c12,·,·,3.7µM*,4.6µM*,·
CCc1cc(C(=O)N/N=C/c2ccc(OC)cc2)c2ccccc2n1,6%,-8%,16µM*,?,15
Cc1noc(C)c1CSCC(=O)N(C)CC(=O)Nc1ccccc1Br,·,·,13%,-3%,16
